AmpC inh no detg: qHTS Inhibitors of AmpC Beta-Lactamase (assay without detergent); hit rate 0.52% among 330,000; AID 485341, 2010; AmpC nitrocefin hydrolysis, absorbance 480 nm, 0.0001% Triton; Potency, µM (top dose mostly 57.1 µM), inactives show top-dose activity change, negative = inhibition, hits mostly inhibitors; P00811;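 also: plate controls were no compound for no effect and no enzyme for full effect; nearly all actives have a fitted effect of over 20% in size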
Target sequence (P00811 whole entry, looked up): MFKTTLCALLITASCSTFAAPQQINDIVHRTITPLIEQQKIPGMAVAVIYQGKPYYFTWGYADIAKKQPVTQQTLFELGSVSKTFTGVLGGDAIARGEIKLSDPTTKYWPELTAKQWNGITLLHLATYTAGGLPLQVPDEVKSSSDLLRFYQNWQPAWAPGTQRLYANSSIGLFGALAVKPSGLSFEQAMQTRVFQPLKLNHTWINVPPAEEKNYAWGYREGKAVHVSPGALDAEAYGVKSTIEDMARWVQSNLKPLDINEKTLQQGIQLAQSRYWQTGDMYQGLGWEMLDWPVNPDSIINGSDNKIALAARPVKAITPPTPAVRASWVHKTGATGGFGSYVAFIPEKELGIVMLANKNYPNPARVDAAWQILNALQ
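AmpC (5.3 nM in the dispensed reagent) in 20 mM phosphate pH 7.0 with 0.01% (detergent screen) or 0.0001% Triton X-100 was preincubated with compounds for 15 min at room temperature. Nitrocefin was then added from an 800 uM solution, and hydrolysis was followed at 480 nm.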
FBPA Giardia inh: qHTS Assay for Inhibitors of Fructose-1,6-bisphosphate Aldolase from Giardia Lamblia | A8B2U2 | purified Giardia FBPA | Potency, µM (top dose mostly 59.6 µM), for the others: at the highest dose activity, negative = inhibition, usual class: inhibitors | hit rate 0.71% among 290,000; also: nearly all actives have a fitted effect of over 55% in size
Target sequence (A8B2U2 whole entry, looked up): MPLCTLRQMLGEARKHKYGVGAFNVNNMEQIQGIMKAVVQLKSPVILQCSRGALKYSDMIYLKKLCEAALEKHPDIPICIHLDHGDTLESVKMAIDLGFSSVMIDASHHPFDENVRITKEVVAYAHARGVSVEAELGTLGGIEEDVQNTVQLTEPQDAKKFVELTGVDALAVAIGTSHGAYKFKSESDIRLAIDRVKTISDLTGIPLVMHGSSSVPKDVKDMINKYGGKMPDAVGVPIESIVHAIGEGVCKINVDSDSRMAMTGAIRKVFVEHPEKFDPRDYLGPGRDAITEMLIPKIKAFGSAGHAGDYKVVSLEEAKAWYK
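Giardia FBPA (40 nM reagent) was preincubated 10 min at RT with compound (up to 57.5 uM final), then substrate plus GAPDH/TPI/NAD/arsenate coupling system with diaphorase/resazurin was added; resorufin fluorescence (525/598 nm) was read after 20 min.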
AMA1 RON2 block: qHTS for Inhibitors of AMA1-RON; Towards Development of Antimalarial Drug Lead: Primary Screen | AID 720542, 2013 | hit rate 0.2% among 360,000 | AlphaScreen AMA1-biotinylated RON2 peptide binding | Plasmodium falciparum AMA1 (3D7) - RON2 peptide interaction | Potency, µM (top dose mostly 58.2 µM), without a hit: top-dose activity change, negative = inhibition, actives largely listed as inhibitors;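 also: 0% = vehicle wells and -100% = peptide control; nearly all actives have a fitted effect of over 45% in size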
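AMA1 (3D7) with his tag at 25 nM final met compounds first, then biotinylated RON2 peptide at 25 nM; detection used donor plus acceptor beads, 10 µg/mL apiece, read by AlphaScreen after 30 min at room temperature.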
AmpC detergent: qHTS Inhibitors of AmpC Beta-Lactamase (assay with detergent); P00811; AmpC hydrolysis of nitrocefin, absorbance 480 nm, 0.01% Triton; Potency, µM (top dose mostly 114 µM), for inactives: top-dose activity change, negative = inhibition, actives largely listed as inhibitors; hit rate 0.041% among 370,000; AID 485294, 2010;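 also: 0% = no-compound wells and -100% = no-enzyme wells; nearly all actives have a fitted effect of over 25% in size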
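20 mM phosphate pH 7.0 + 0.01% (detergent screen) or 0.0001% Triton X-100; 5.3 nM AmpC reagent; cpd preinc 15 min RT; nitrocefin (800 uM stock) to start; A480 q20 s × 4 min; Activity was normalised to no-enzyme and no-compound control wells.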
LmPK inh: qHTS Assay for Inhibitors of Leishmania Mexicana Pyruvate Kinase (LmPK). Q27686. purified LmPK, Kinase-Glo ATP luminescence, 1 h. Potency, µM (series often up to 57.5 µM), inactives show at the highest dose activity change, negative = inhibition, usual class: inhibitors. hit rate 0.37% among 290,000. AID 1721, 2009
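In 50 mM imidazole pH 7.2 with 7 mM MgCl2, LmPK (0.1 nM) turned over PEP (0.5 mM) and ADP (0.1 mM) for 1 h at room temperature. Luciferase read-out of ATP.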
* hit, by the source's call; ? = inconclusive; . = not tested or not shown; [ ] = remark or other dose. An excerpt weighted towards active compounds, which were near 1.3% of everything screened. Calls follow the shape of the dose curve; as a rule, active = well fitted curve in the direction sought with a large enough effect; inconclusive = small, poorly fitted or top-dose-only effect, or another doubt; inactive = no such curve, though single readings can be large; an effect the other way counts as inactive or inconclusive. Unless noted, % is scaled to controls: 0 for no effect and ±100 for the full control effect; potency is read from the fitted curve at half-maximal effect.

SMILES | AmpC inh no detg | FBPA Giardia inh | AMA1 RON2 block | AmpC detergent | LmPK inh
CCOC(=O)c1cnc(SCC)[nH]c1=O | -24% | -22% | 1% | ? | -1%
CCOc1ccccc1/C=N/NC(=O)c1cccc(S(=O)(=O)N(CC)CC)c1 | -47% | ? | 15% | -15% | -2%
CC1(C(=O)O)COC(c2ccc([N+](=O)[O-])cc2)OC1 (configuration not stated) | -38% | 4% | 11% | -5% | 6%
CCCSc1nc2c(cnn2-c2ccc(Cl)cc2)c(=O)[nH]1 | -15% | -6% | -8% | ? | 0%
Cc1cccc(C(=O)NC(=S)Nc2c(C)n(C)n(-c3ccccc3)c2=O)c1 | . | . | 12% | . | .
Cc1cccc(-n2c(-c3csc(C(C)C)c3)n[nH]c2=S)c1 | -39% | 16% | 1% | ? | 10µM*
Cc1ncc(CO)c(/C=N/NC(=O)c2cc(Br)ccc2O)c1O | -27% | 19% | 4µM* | -12% | 4%
Cc1cc(C(=O)N/N=C/c2ccc3c(c2)OCO3)c(C)o1 | -22% | -3% | -15% | 6% | 14µM*
Oc1cc2c(cc1O)C1c3ccc(O)c(O)c3OCC1(O)C2 (configuration not stated) | -10% | 6.3µM* | 2µM* | 5% | ?
CC(C)(C)c1nnc(N/N=C/c2ccc(Br)cc2)n(N)c1=O | -23% | 4% | 68% | -3% | 0%
Cn1c2cc(B(O)O)sc2c2cnn(Cc3c(F)cccc3F)c(=O)c21 | 5.6µM* | . | . | 2.5µM* | .
CCN(CC)S(=O)(=O)c1ccc(C)c(NC(=O)CSc2nnnn2C)c1 | -12% | . | 3%[11.6 µM] | . | .
Cc1ccc(CNC(=S)Nc2ccc(NS(=O)(=O)c3ccc(C)cc3)cc2)cc1 | 2.2µM* | . | -9% | 0% | 1%
CCOc1ccc(N/C=C/C(=O)c2ccccc2)c([N+](=O)[O-])c1 | -12% | 4% | ? | -8% | 4µM*
CCCCC(=O)Nc1sc2c(c1-c1nc3ccccc3s1)CCN(C(C)=O)C2 | 0.5µM* | -15% | . | ? | -2%
Fc1cccc(Cc2c(-c3ccccc3)nc3c4ccccc4ccn23)c1 | . | . | 0% | . | .
CCOCCCNC(=O)Cn1cc2c(n1)CCCCC2 | 45µM* | 1% | 20% | ? | 0%
CN1CCn2cnc(C(=O)N[C@@H](Cc3ccccc3)C(=O)OC(C)(C)C)c2C1=O | . | . | 28% | . | .
Cc1[nH]n(-c2ccccc2)c(=O)c1N=Nc1cccc(Cl)c1 | -5% | ? | -13% | -9% | -1%
[O-]/C(=C(\C(=S)Nc1cccc2ccccc12)[n+]1ccccc1)c1ccc2c(c1)OCCO2 | -4% | 10µM* | -12% | -9% | 5%
S=c1[nH]nc(CSc2nc3ccccc3s2)n1C1CCCCC1 | -32% | 24% | 25% | 5% | 11µM*
Cc1ccc2c(c1)-c1c(cnn1CC(=O)N(Cc1ccco1)C1CCCCC1)CO2 | 50µM* | 3% | -21% | -16% | 0%
CCOc1ccc(C(=O)/C=C/c2ccc(SC)cc2)cc1 | 0% | -8% | 4% | -1% | -6%
CCOc1ccc2[nH]c(=O)c(C(c3nnnn3Cc3ccco3)N3CCN(C)CC3)cc2c1 (configuration not stated) | -2% | 0.89µM* | -4% | -2% | -6%
CCCCN=C1NN=C(c2cc3ccccc3o2)CS1 | 14µM* | 5% | 88% | -8% | -3%
SMILES | AmpC inh no detg | FBPA Giardia inh | AMA1 RON2 block | AmpC detergent | LmPK inh
Cc1nc(SCC(=O)NC2CC2)c2c(C)c(C)sc2n1 | -6% | 5% | -4% | 4% | -9%
O=c1[nH]c(NC2CCCCC2)c([N+](=O)[O-])c(=O)[nH]1 | -13% | 8% | -6% | 89µM* | 2%
O=C(O)C1=CC(=C(c2ccc(O)c(C(=O)O)c2)c2ccc(O)c(C(=O)O)c2)C=CC1=O | 8.9µM* | ? | . | 8.9µM* | .
CCOC(=O)C1=CCN(S(=O)(=O)c2ccccc2Br)C1c1cccc(C)c1 (configuration not stated) | . | . | 0% | . | .
C=CC1=C(C(=O)O)N2C(=O)C(NC(=O)Cc3ccccc3)C2SC1 (configuration not stated) | -13% | 16µM* | 1% | -3% | 7%
O=C(Nc1nc2ccccc2[nH]1)c1ccccc1OC(F)F | -15% | -18% | 68% | ? | ?
C[C@H](N)[C@H](O)c1ccc(O)c(O)c1 | . | 7.1µM* | . | . | .
CC(N)C(O)c1cccc(O)c1 (configuration not stated) | . | -7% | . | . | .
CC(C)(C)OC(=O)C[C@H]1C/C=C\C[C@H](CC(=O)NCCO)C(=O)NC[C@@H](c2ccccc2)OC1=O | 76% | . | 0% | . | .
O=C(/C=C/c1ccccc1Cl)Nc1ccccc1 | -31% | -10% | 7% | -10% | 14µM*
CCNc1ncc2ncc(=O)n(Cc3ccc(F)cc3)c2n1 | . | -7% | . | . | .
CC(C)(C)OC(=O)N[C@@H](Cc1ccccc1)c1nnc(SCC(=O)O)o1 | -12% | 8% | 42% | ? | -4%
COc1ccc(NC(=O)CC(C(=O)O)C(C)c2ccccc2)cc1 (configuration not stated) | -16% | 7% | -8% | -18% | -3%
Cn1c(C(=O)N2CCN(c3ncccn3)CC2)cc2c(=O)n(C)c3ccccc3c21 | 13% | 18µM* | -7% | ? | 5%
Cc1cc(N2CCN(C(c3ccnc4ccccc34)c3nnnn3-c3c(C)cccc3C)CC2)c2ccccc2n1 (configuration not stated) | . | . | -12% | . | .
CC(C)NC(=O)c1ccc(-n2c(=S)[nH]c3ccccc3c2=O)cc1 | -16% | -5% | . | -13% | 0%
O=C(CSc1cn(CC(=O)N2CCCC2)c2ccccc12)Nc1ccccc1C(F)(F)F | . | . | . | -5% | .
COc1cc(NC(=O)CSc2nc3ccccc3cc2Cc2ccccc2)cc(OC)c1 | -19% | -12% | -7% | -13% | -6%
CCCC(CNC(C)=O)(C1=CCCCC1)c1ccccc1 (configuration not stated) | . | . | 11% | . | .
O=[N+]([O-])c1ccccc1C=NN1CCCCCC1 | . | . | 18µM* | . | .
O=C(CN1CCCC1)Nc1ccc(NC(=O)Nc2ccccc2Cl)cc1 | 16µM* | 1% | -2% | ? | 0%
CN(C)S(=O)(=O)c1cccc(NC(=S)N/N=C/c2ccc(O)c(O)c2O)c1 | ? | 16µM* | -4% | -1% | -15%
CCN(CC)S(=O)(=O)c1cccc2cccnc12 | -7% | -8% | -1% | -9% | 7%

High-throughput results (PubChem BioAssay)
